Compounds with a hit are over-represented: about 3.3% of the library has one in this group of screens.
D3 antag = antagonists of human D3 dopamine receptor. D3R cells, DiscoveRx beta-arrestin luminescence, antagonist mode; hits give low values. max response, negative = inhibition, %. actives 2.5% (n = 360,000); in the data active = max response below about -50%; inconclusive = no clear call, values can overlap the other calls
Target sequence (P35462 whole entry, looked up): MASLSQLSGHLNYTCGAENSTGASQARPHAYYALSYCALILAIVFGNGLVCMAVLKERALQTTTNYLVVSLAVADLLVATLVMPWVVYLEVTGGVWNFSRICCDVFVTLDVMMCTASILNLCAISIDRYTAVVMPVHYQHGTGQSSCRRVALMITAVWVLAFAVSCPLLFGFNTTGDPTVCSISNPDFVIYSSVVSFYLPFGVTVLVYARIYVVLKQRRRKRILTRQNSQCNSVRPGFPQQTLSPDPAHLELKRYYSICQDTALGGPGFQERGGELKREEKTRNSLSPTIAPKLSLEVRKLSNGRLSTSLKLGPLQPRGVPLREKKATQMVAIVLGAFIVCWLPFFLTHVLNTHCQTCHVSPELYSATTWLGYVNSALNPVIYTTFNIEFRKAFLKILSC
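Cells expressing the human receptor were seeded at 1500 cells/well, incubated overnight at 37 degrees C in 5% CO2, then exposed to library compounds with dopamine controls for 90 minutes at 37 degrees C before luminescent detection.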
D3 ag = activates the human D3 dopamine receptor; max activation, %; actives 0.58% (n = 410,000); AID 652048; D3R DiscoveRx beta-arrestin cells, luminescence, 90 min; P35462; in the data active = max activation above about 30%
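Agonist mode: compounds and dopamine controls were applied to plated cells for 90 min at 37 degrees C after an overnight attachment at 1500 cells/well. Luminescent read-out followed 30 - 60 minutes at room temperature with DiscoveRx detection reagent.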
LDHA inh = LDHA (human) enzyme inhibition; activity change, % (values are at about 110 or 230 µM); actives 0.15% (n = 480,000); P00338; purified LDHA, NADH/diaphorase-resazurin fluorescence; hits give low values; in the data active = activity change below about -30%; inconclusive = mostly about -25% to -30%
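Remaining NADH was detected by diaphorase (0.133 mg/mL) converting 37 µM resazurin to fluorescent resorufin, read at 0 and 20 minutes. The preceding 5-minute room-temperature reaction used 2 nM LDHA, 0.2 mM sodium pyruvate and 0.06 mM NADH at pH 7.4.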
PI5P4K alpha inh = inhibitors of human PI5P4K alpha | PI5P4Kalpha enzyme, ADP-Glo luminescence, 60 min; hits give low values | AID 652105 | max response, % | actives 1.2% (n = 330,000) | P48426; active = max response of -50% or lower; inconclusive = between -30% and -50%; inactive = -30% or higher; also: value at the top dose of about 77 µM
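Enzyme plus substrate dispensed, test compounds pinned in, then ATP (5 microM final) added. After 60 min at RT, ADP-Glo reagent 1 for 45 min and reagent 2 for 30 min preceded luminescence imaging.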
PI4K2A inh = blocks human PI4K2A kinase activity | Q9BTU6 | purified PI4K2A, ADP-Glo luminescence, 1 h; hits give low values | activity change, negative = inhibition, % at 76.9 µM | actives 0.13% (n = 420,000); in the data active = activity change below about -50%; inconclusive = mostly about -30% to -49%
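Compounds are screened against recombinant PI4K2A using PI as substrate and ATP, the latter dispensed at 300 microM. Reactions run one hour at ambient temperature before ADP-Glo detection; full inhibition defined by wells lacking enzyme.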
Each line names hits and unclear results; the compound was inactive in the other large screens.

Cc1ccc(CN2CCN(/N=C/c3ccc(C(=O)O)cc3)CC2)cc1	none
COc1ccc(CN(C)CC2CCCN(CCc3ccccc3C)C2)cc1O (stereo not given)	none
Cc1c(Cl)c(C(F)(F)F)nn1CC(=O)Nc1cc(Cl)ccc1Cl	none (no result: D3 antag, D3 ag, PI5P4K alpha inh, PI4K2A inh)
COC(=O)c1ccc(NC(=O)c2cccc(OC)c2)cc1	PI4K2A inh -50.5
NS(=O)(=O)c1ccc(NC(=O)Cn2cnc3cc(Cl)ccc3c2=O)cc1	none (no result: D3 antag, D3 ag, PI5P4K alpha inh, PI4K2A inh)
O=C(/C=C/c1ccc(O)c(O)c1)c1ccc(S(=O)(=O)N2CCCCCC2)cc1	PI5P4K alpha inh -64.4
O=c1oc(-c2ccccc2F)nc2c1cnn2-c1ccccc1	D3 antag -64.5 (no result: PI5P4K alpha inh)
CCOC(=O)Nc1ccc(C(=O)Oc2ccccc2)c(O)c1	D3 antag inconclusive (no result: PI5P4K alpha inh)
COc1ccc(Br)cc1CN1CCCC(C(=O)N2CCCCC2)C1 (stereo not given)	D3 antag -89.1, LDHA inh inconclusive (no result: PI5P4K alpha inh)
N#Cc1nc(C2CC2)oc1N1CCN(C(=O)c2cc(F)cc(F)c2)CC1	none (no result: D3 antag, D3 ag, PI5P4K alpha inh, PI4K2A inh)
CC(C)CNC(=O)c1ccc2c(c1)NC(=O)CS2	none (no result: D3 antag, D3 ag, PI5P4K alpha inh, PI4K2A inh)
O=C(Nc1cccc(Cl)c1)c1nnc(SCC(=O)N2CCN(c3ccc(F)cc3)CC2)s1	none (no result: D3 antag, D3 ag, PI5P4K alpha inh, PI4K2A inh)
O=C(COC(=O)C1CC2C=CC1C2)Nc1cccc(S(=O)(=O)N2CCCCC2)c1 (stereo not given)	D3 ag 31.4
CCCCNC(=O)Nc1ccnn1C1CCCCC1	D3 antag -76
Cc1nc(Nc2ccc(S(=O)(=O)N3CCCCC3C)cc2)c2nnn(Cc3ccccc3)c2n1 (stereo not given)	D3 antag -59
O=C(C1CCC(CNS(=O)(=O)c2cccc3nsnc23)CC1)N1CC=C(c2ccccc2)CC1 (stereo not given)	D3 ag 60.0
N#CC1=C(N)Oc2n[nH]c(-c3cccnc3)c2C1c1cc(F)ccc1F (stereo not given)	PI5P4K alpha inh -54.2
CC(=NNC(=S)Nc1cccc(C)c1)c1ccccn1	none
c1ccc(N2CCN(c3ncnc4c3oc3ccccc34)CC2)cc1	D3 ag 36
CCOC(=O)c1ccc2[nH]c(CSCC(=O)Nc3cc(C)cc(C)c3)cc(=O)c2c1	none (no result: D3 antag, D3 ag, PI5P4K alpha inh, PI4K2A inh)
CC(C)CCN1CCC(CN2C(=S)NC[C@@H]2Cc2ccccc2)CC1	none
O=S1(=O)C=C(Sc2nc3ccccc3s2)c2ccccc21	D3 antag -97.7
CC(C)(C)c1ccc(OCCN2CCCC2)cc1	D3 antag -94 (no result: PI5P4K alpha inh)
O=C(N/N=C/c1cc([N+](=O)[O-])ccc1O)NC12CC3CC(CC(C3)C1)C2	none
Cc1nc(Nc2ccc(Cl)cc2)c2nnn(Cc3ccccc3)c2n1	none
CC1CN(C(=O)CCn2cnc3sccc3c2=O)CCO1 (stereo not given)	none (no result: D3 antag, D3 ag, PI5P4K alpha inh, PI4K2A inh)
CC(C)C(=O)N1N=C(c2ccc(F)cc2)CC1c1ccc2nccnc2c1 (stereo not given)	none (no result: D3 antag, D3 ag, PI5P4K alpha inh, PI4K2A inh)
CCCN(CCC)CCCOC(=O)c1ccc(Cl)cc1Cl	D3 antag -69.4
Cc1ccc(O)c(N=Nc2ccccc2)n1	PI5P4K alpha inh -77.9, PI4K2A inh -67.4
O=C(NCCNC(=O)Nc1ccncc1)Nc1ccncc1	none (no result: D3 antag, D3 ag, PI5P4K alpha inh, PI4K2A inh)
Cc1ccccc1CNC(=O)COC(=O)c1ccc2c(c1)NC(=O)CS2	none (no result: D3 antag, D3 ag, PI5P4K alpha inh, PI4K2A inh)
CC(=O)c1c(C)[nH]c(C(=O)NCCN2CCC(C)CC2)c1C	D3 antag -51
CN(C)c1cc(Cl)c2nonc2c1N	PI4K2A inh -57
CCCN(CC(=O)Nc1ccc(Cl)cc1Cl)C(=O)CC(NC(C)=O)c1ccccc1 (stereo not given)	D3 antag inconclusive
O=C(CNC(=O)C1CCCC1)NC1CCCC1	none (no result: D3 antag, D3 ag, PI5P4K alpha inh, PI4K2A inh)
CCc1ccc(NC(=S)NC2CCN(Cc3ccccc3)CC2)cc1	none
O=C(CCCn1c(=S)[nH]c2cc3c(cc2c1=O)OCO3)N1CCN(c2ccc(F)cc2)CC1	D3 ag 35.8 (no result: PI5P4K alpha inh)
CN1CCN(C(=O)c2ccc3ccccc3c2)CC1	D3 antag -82.6 (no result: PI5P4K alpha inh)
Cc1cc(C(=O)N/N=C/c2cc([N+](=O)[O-])ccc2O)c2ccccc2n1	D3 antag -64.5
O=C(CN1CCN(Cc2ccccc2)CC1)c1ccc(Br)cc1	D3 antag -61.7 (no result: PI5P4K alpha inh)
CS(=O)(=O)Nc1ccccc1C(=O)N1CCCC1	none
COc1ccc(NC(=O)CSc2nc(-c3ccco3)nc3cc(=O)[nH]n23)cc1	none (no result: D3 antag, PI5P4K alpha inh)
COc1cc(CCC(=O)NCc2ccncc2)cc(OC)c1OC	none (no result: D3 antag, D3 ag, PI5P4K alpha inh, PI4K2A inh)
Cn1c(=O)[nH]c(=O)c2c1nc(Br)n2CCSc1nc2ccccc2o1	D3 antag -69.5 (no result: PI5P4K alpha inh)
COc1cc(/C=N/N2CCN(Cc3ccc(Cl)cc3)CC2)cc(Br)c1O	none
Cc1cnc(CNC(=O)CC2C(=O)NCCN2Cc2ccccc2C(F)(F)F)cn1 (stereo not given)	PI4K2A inh -61
Cc1cc2c(=Cc3ccc(N(C)C)cc3)c3ccccc3n2[n+]1C	none
O=C1c2cc(O)cc(O)c2C(=O)c2c1cc(O)c([C@@H](CO)CCO)c2O	D3 antag -53, PI5P4K alpha inh -51
Cn1c2ccccc2c(=O)c2cc(C#Cc3ccc(N)cc3)ccc21	D3 ag 59.0
COc1cccc(C(=O)Nc2ccc(C(=O)O)cc2)c1	PI4K2A inh -63.9
O=C(NC1CCN(Cc2ccccc2)CC1)c1ccccc1	D3 antag -81
COc1ccc(Cc2ccccc2C(=O)O)cc1	none
